In PubChem BioAssay AID1117353 (Cheminformatics & Chemogenomics Research Group (CCRG), …, 2015):
Activity calls are given as the source filed them. Rule as the data show it: active = inhibition above about 50%; inactive = the rest.

biological target: Vascular endothelial growth factor receptor 2 (Homo sapiens) (UniProt P35968); experiment: VEGFR2 inhibitors, primary assay, biochemical, Homo sapiens, LANCE Ultra TR-FRET, NPC library (AID 1117353); details: LANCE Ultra TR-FRET kinase assay; at 20 µM (top of the series)
Sequence (P35968 whole entry, looked up): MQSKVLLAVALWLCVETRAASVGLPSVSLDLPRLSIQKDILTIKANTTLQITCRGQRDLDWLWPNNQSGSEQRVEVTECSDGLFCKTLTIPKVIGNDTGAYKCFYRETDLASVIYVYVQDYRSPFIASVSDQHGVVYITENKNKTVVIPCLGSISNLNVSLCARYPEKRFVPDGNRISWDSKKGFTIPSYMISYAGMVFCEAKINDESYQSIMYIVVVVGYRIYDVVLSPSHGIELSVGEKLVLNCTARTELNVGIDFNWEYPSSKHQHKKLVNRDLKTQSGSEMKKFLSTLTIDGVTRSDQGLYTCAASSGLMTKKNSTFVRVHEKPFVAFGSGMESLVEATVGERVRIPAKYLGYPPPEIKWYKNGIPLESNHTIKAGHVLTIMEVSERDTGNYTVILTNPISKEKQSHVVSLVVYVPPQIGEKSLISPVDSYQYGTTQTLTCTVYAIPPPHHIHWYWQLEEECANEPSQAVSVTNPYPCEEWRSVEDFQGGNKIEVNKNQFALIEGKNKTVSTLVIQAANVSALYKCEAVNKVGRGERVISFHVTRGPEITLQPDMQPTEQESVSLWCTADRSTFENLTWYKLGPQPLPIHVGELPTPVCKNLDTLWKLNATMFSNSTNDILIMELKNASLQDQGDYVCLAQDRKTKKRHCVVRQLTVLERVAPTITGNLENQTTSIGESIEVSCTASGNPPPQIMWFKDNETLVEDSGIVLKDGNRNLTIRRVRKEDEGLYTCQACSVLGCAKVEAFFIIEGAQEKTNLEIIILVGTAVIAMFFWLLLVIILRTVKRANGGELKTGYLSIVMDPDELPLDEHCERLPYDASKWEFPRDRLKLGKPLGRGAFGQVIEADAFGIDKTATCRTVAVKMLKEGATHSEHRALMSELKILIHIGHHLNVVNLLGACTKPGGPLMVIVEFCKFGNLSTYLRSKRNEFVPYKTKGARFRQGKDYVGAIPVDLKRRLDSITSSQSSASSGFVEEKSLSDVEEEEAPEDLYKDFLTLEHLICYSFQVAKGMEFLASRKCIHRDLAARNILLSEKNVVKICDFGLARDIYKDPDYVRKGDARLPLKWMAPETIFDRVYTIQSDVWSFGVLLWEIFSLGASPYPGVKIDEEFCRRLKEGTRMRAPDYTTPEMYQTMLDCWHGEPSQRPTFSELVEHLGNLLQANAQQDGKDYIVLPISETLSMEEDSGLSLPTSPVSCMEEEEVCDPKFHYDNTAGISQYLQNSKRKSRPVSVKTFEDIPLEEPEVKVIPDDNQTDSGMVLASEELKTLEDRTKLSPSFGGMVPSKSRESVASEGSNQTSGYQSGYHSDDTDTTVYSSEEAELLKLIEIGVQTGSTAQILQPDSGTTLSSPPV

Row | SMILES | inhibition
1 | O=c1[nH]c(=O)n([C@H]2C[C@H](O)[C@@H](CO)O2)cc1C(F)(F)F | -17.7% (inactive)
2 | CCC1=C[C@@H]2CN(C1)Cc1c([nH]c3ccccc13)[C@@](C(=O)OC)(c1cc3c(cc1OC)N(C)[C@H]1[C@@](O)(C(=O)OC)[C@H](OC(C)=O)[C@]4(CC)C=CCN5CC[C@]31[C@@H]54)C2 | -20.3% (inactive)
3 | Nc1ccc2cc3ccc(N)cc3nc2c1 | -25.5% (inactive)
4 | CC(=O)[C@]1(O)Cc2c(O)c3c(c(O)c2[C@@H](O[C@H]2C[C@H](N)[C@H](O)[C@H](C)O2)C1)C(=O)c1ccccc1C3=O | -143% (inactive)
5 | CN(C)c1ccc2nc3ccc(=[N+](C)C)cc-3sc2c1 | -6.83% (inactive)
6 | [O-][n+]1ccccc1SSc1cccc[n+]1[O-] | -17.4% (inactive)
7 | COC(=O)c1nc(Cl)c(Cl)nc1N | 6.09% (inactive)
8 | CC(C)(C)C1CCC(CC2=C(O)c3ccccc3C(=O)C2=O)CC1 (configuration not stated) | -21.1% (inactive)
9 | CC[C@]1(O)C[C@H]2CN(CCc3c([nH]c4ccccc34)[C@@](C(=O)OC)(c3cc4c(cc3OC)N(C=O)[C@H]3[C@@](O)(C(=O)OC)[C@H](OC(C)=O)[C@]5(CC)C=CCN6CC[C@]43[C@@H]65)C2)C1 | -11.3% (inactive)
10 | C=CC(=O)Nc1cc2c(Nc3ccc(F)c(Cl)c3)ncnc2cc1OCCCN1CCOCC1 | 98.7% (active)
11 | CCc1nc(N)nc(N)c1-c1ccc(Cl)cc1 | 17% (inactive)
12 | COC(=O)Nc1nc2ccc(C(=O)c3ccccc3)cc2[nH]1 | 74.1% (active)
